40 compounds from PubChem BioAssay (Tox21) can be followed below.

Structures are written as SMILES. Where “and” joins values, the source holds several entries; their conditions need not be identical. Equal entries are not always repeated. Records with an inconclusive call do not appear. Calls of active or inactive are those of the source. Calls follow the shape of the dose curve; as a rule, active = well fitted cell-killing curve with a large enough effect in the repeat runs; inconclusive = weak or mixed curves, or effect the other way; inactive = flat fitted curve, though single readings scatter.
% is scaled to controls: 0 for no effect and ±100 for the full control effect; potency is read from the fitted curve at half-maximal effect.

The nature of this test: cAMP Responsive Elements (CRE) small molecule agonists, cell-based qHTS assay: qHTS cell viability counter screen (AID 2060914). Also: nearly all actives have a fitted effect of over 50% in size. The settings on record: CRE-bla HEK293T viability, CellTiter-Glo luminescence, 5 h; series mostly up to 92.4 µM; activity change, negative = cytotoxicity: at the top concentration. The procedure, abridged: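 HEK 293T CRE-bla; DMEM + 10% dialyzed FBS, 25 mM HEPES; 18 h pre-incubation; compound 3 h, 37 °C/5% CO2; CellTiter-Glo added after reporter read; luminescence after 30 min RT.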
For `CCCC(=O)Nc1ccc(O)c(C(C)=O)c1`, the “activity change, negative = cytotoxicity” value was 9.87% [at 42.5 µM] (inactive).

As to `C[C@H](CCC(=O)NCC(=O)O)[C@H]1CC[C@H]2[C@@H]3[C@H](O)C[C@@H]4C[C@H](O)CC[C@]4(C)[C@H]3C[C@H](O)[C@]12C`, the “activity change, negative = cytotoxicity” value was -2.93% (inactive).

For `CCCCCN(CCCCC)C(=O)C(CCC(=O)O)NC(=O)c1ccc(Cl)c(Cl)c1` (stereo not given), the “activity change, negative = cytotoxicity” value was 14.3% [at 42.5 µM] (inactive).

Turning to `Cc1cccc(O)c1C`, the Potency result is “inactive”.

Turning to `NS(=O)(=O)c1ccc(Cl)c(S(N)(=O)=O)c1`, the “activity change, negative = cytotoxicity” value is 2.07% [at 42.5 µM] (inactive).

For `CCCCCCCCCCCCN(CCO)CCO`, the Potency was 60.9 µM (active).

`COc1ccc2c(c1)c(CC(=O)O)c(C)n2C(=O)c1ccc(Cl)cc1`: the Potency entry is “inactive”.

With `O=C1CCCN1C1CCCCC1`, the “activity change, negative = cytotoxicity” value is 7.01% (inactive).

For the compound `O=C1CCc2cc(OCCCCc3nnnn3C3CCCCC3)ccc2N1`, the “activity change, negative = cytotoxicity” value is -6.91% [at 42.5 µM] (inactive).

For the compound `Cc1ccc(N)c([N+](=O)[O-])c1`, the Potency result was “inactive”.

Take `CCOc1ccc2ccccc2c1C(=O)N[C@@H]1C(=O)N2[C@@H]1SC(C)(C)[C@@H]2C(=O)O`: the “activity change, negative = cytotoxicity” value was 8.26% [at 42.5 µM] (inactive).

Regarding `NCCCCCCNCCCCCCN`, the “activity change, negative = cytotoxicity” value is -1.53% (inactive).

Turning to `C[C@H]1COc2c(C3(N)CC3)c(F)cc3c(=O)c(C(=O)O)cn1c23`, the “activity change, negative = cytotoxicity” value is 3.45% [at 42.5 µM] (inactive).

`CC1(C)CC(OC(=O)CCCCCCCCC(=O)OC2CC(C)(C)NC(C)(C)C2)CC(C)(C)N1`: the activity change, negative = cytotoxicity is 1.68% [at 18.9 µM] (inactive).

For `O=C(O)c1ccc(Cl)cc1Cl`, the “activity change, negative = cytotoxicity” value is 7.42% (inactive).

As for `CN1CC(=O)N2[C@H](c3ccc4c(c3)OCO4)c3[nH]c4ccccc4c3C[C@@H]2C1=O`, the “activity change, negative = cytotoxicity” value was 0.849% [at 42.5 µM] (inactive).

For `CCN(CC)CC(=O)Nc1c(C)cccc1C(=O)OC`, the “activity change, negative = cytotoxicity” value is 0.646% [at 42.5 µM] (inactive).

In the case of `CCOC(=O)c1c(N)sc2c1CCN(Cc1ccccc1)C2`, the “activity change, negative = cytotoxicity” value was -2.83% [at 42.5 µM] (inactive).

Regarding `O=C(O)c1cc(-c2ccc(F)cc2F)ccc1O`, the “activity change, negative = cytotoxicity” value is 4.6% [at 42.5 µM] (inactive).

With `COc1cc(C(C)C)c2c(c1)S(=O)(=O)N(COc1cc(=O)n3cccc(OCCN4CCCCC4)c3n1)C2=O`, the activity change, negative = cytotoxicity was 4.87% [at 18.9 µM] (inactive).

With `CCCCN=C(N)N=C(N)N`, the “activity change, negative = cytotoxicity” value was 3.29% [at 42.5 µM] (inactive).

As to `CCn1c2ccccc2c2ccccc21`, the “activity change, negative = cytotoxicity” value was -0.216% (inactive).

As for `C[Si]1(C)O[Si](C)(C)O[Si](C)(C)O[Si](C)(C)O[Si](C)(C)O1`, the “activity change, negative = cytotoxicity” value was -0.0261% (inactive).

For `CC(O)Cn1cnc2c1c(=O)n(C)c(=O)n2C` (stereo not given), the “activity change, negative = cytotoxicity” value is 3.2% [at 42.5 µM] (inactive).

For the compound `CC(C)(CCl)c1ccccc1`, the “activity change, negative = cytotoxicity” value was -9.38% (inactive).

Regarding `NCCc1ccc(O)c(O)c1`, the Potency result was “inactive”.

Turning to `O=C1CCCC(=O)C1`, the “activity change, negative = cytotoxicity” value was -0.229% (inactive).

Turning to `Cc1c(C(=O)NCCO)[n+](=O)c2ccccc2n1[O-]`, the “activity change, negative = cytotoxicity” value is 5.47% [at 42.5 µM] (inactive).

As to `CC1=CCC(C(C)(C)O)CC1` (stereo not given), the Potency entry was “inactive”.

Turning to `Cc1cc(C(C)(C)C)c(O)c(C(C)(C)C)c1`, the Potency entry was “inactive”.

For `CN(C)c1ccc(C(=C2C=CC(=[N+](C)C)C=C2)c2ccc(N(C)C)cc2)cc1`, the Potency was 48.3 µM (active) and 61.1 µM (active) and 29.8 µM (active).

Consider `Cc1ccc(S(=O)(=O)NCl)cc1`, for which the Potency result is “inactive”.

On to `C=C(C)C(=O)OCCCCCCCC(C)C`, for which the “activity change, negative = cytotoxicity” value is -6.51% (inactive).

`O=[N+]([O-])c1ccc(Cl)cc1Cl`: the “activity change, negative = cytotoxicity” value is 6.32% (inactive).

For the compound `CCCCCCC[N+](CC)(CC)CCCCc1ccc(Cl)cc1`, the “activity change, negative = cytotoxicity” value is -4.69% [at 42.5 µM] (inactive).

On to `CN1C(C(=O)Nc2ccccn2)=C(O)c2sccc2S1(=O)=O`, for which the “activity change, negative = cytotoxicity” value was 2.75% [at 42.5 µM] (inactive).

As to `CCCCCC1CCCC(=O)O1` (stereo not given), the “activity change, negative = cytotoxicity” value is 2.5% (inactive).

Turning to `CC(C)Cc1ccc(C(C)C(=O)OCc2ccccn2)cc1` (stereo not given), the “activity change, negative = cytotoxicity” value is -2.18% [at 42.5 µM] (inactive).

On to `CCCCCCCCCCCCCCCCCCOS(=O)(=O)O`, for which the “activity change, negative = cytotoxicity” value is 1.79% (inactive).

For the compound `O=C1c2ccccc2C(=O)C1c1ccc2ccccc2n1`, the “activity change, negative = cytotoxicity” value was -14.8% [at 42.5 µM] (inactive).
